# Test results taken from PubChem BioAssay AID1159580 (chemical genetic matrix, 2015).
# Hit rate of the full screen: of about 5,500 compounds, about 2,000 (36%) were called active. Roughly 18% stayed inconclusive and do not appear here. The list shows a part of the results. Values without a mark were called inactive. Cut-off read from the data, not from the text of the source: active = normalized growth mostly below about 0.91 (no sharp cut-off); inconclusive = no clear call, values can overlap the other calls; inactive = mostly above about 0.92.
# Assay: chemical genetic growth profiling, strain panel (AID 1159580);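 note: tested at 20 µM; growth read once vehicle control cultures reached saturation at 30 °C; 1 = growth at the plate median or of vehicle wells; lower values mean less growth of the strain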
# Conditions: S. cerevisiae deletion strains, growth OD
# [1] = locus YAR019C, strain CDC15, active compounds read low
# [2] = locus YBL105C, strain PKC1, active compounds read low
# [3] = locus YBR135W, strain CKS1, active compounds read low
# [4] = locus YBR136W, strain MEC1, active compounds read low
# [5] = locus YBR160W, strain CDC28, active compounds read low
# [6] = locus YDL017W, strain CDC7, active compounds read low
# [7] = locus YDL028C, strain MPS1, active compounds read low
# [8] = locus YDL101C, strain DUN1, active compounds read low
# [9] = locus YDL108W, strain KIN28, active compounds read low
# [10] = locus YDL132W, strain cdc53, active compounds read low
# [11] = locus YDL214C, strain PRR2, active compounds read low
# [12] = locus YDR052C, strain DBF4, active compounds read low
# [13] = locus YDR054C, strain cdc34, active compounds read low
# [14] = locus YDR226W, strain ADK1, active compounds read low
# [15] = locus YDR477W, strain SNF1, active compounds read low
# [16] = locus YER123W, strain YCK3, active compounds read low
# [17] = locus YER133W, strain GLC7, active compounds read low
# [18] = locus YFL009W, strain cdc4, active compounds read low
# [19] = locus YFL029C, strain CAK1, active compounds read low
# [20] = locus YFR003C, strain YPI1, active compounds read low
# [21] = locus YFR019W, strain FAB1, active compounds read low
# [22] = locus YFR028C, strain CDC14, active compounds read low
# [23] = locus YGR040W, strain KSS1, active compounds read low
# [24] = locus YGR052W, strain FMP48, active compounds read low
# [25] = locus YGR092W, strain DBF2, active compounds read low
# [26] = locus YHR030C, strain SLT2, active compounds read low
# [27] = locus YHR079C, strain IRE1, active compounds read low
# [28] = locus YHR082C, strain KSP1, active compounds read low
# [29] = locus YHR205W, strain SCH9, active compounds read low
# [30] = locus YIL147C, strain SLN1, active compounds read low
# [31] = locus YJL095W, strain BCK1, active compounds read low
# [32] = locus YJL128C, strain PBS2, active compounds read low
# [33] = locus YJL157C, strain FAR1, active compounds read low
# [34] = locus YJR016C, strain ILV3, active compounds read low
# [35] = locus YJR066W, strain TOR1 (second series), active compounds read low
# [36] = locus YJR066W, strain TOR1, active compounds read low
# [37] = locus YKL048C, strain ELM1, active compounds read low
# [38] = locus YKL067W, strain YNK1, active compounds read low
# [39] = locus YKL101W, strain HSL1, active compounds read low
# [40] = locus YKL193C, strain SDS22, active compounds read low
# [41] = locus YKL203C, strain TOR2, active compounds read low
# [42] = locus YLR113W, strain HOG1, active compounds read low
# [43] = locus YLR133W, strain CKI1, active compounds read low
# [44] = locus YLR403W, strain SFP1, active compounds read low
# [45] = locus YML070W, strain DAK1, active compounds read low
# [46] = locus YMR001C, strain CDC5, active compounds read low
# [47] = locus YMR205C, strain PFK2 (second series), active compounds read low
# [48] = locus YMR277W, strain FCP1, active compounds read low
# [49] = locus YNL006W, strain LST8, active compounds read low
# [50] = locus YNL020C, strain ARK1, active compounds read low
# [51] = locus YNL161W, strain CBK1, active compounds read low
# [52] = locus YNL183C, strain NPR1, active compounds read low
# [53] = locus YNL207W, strain RIO2, active compounds read low
# [54] = locus YNL222W, strain SSU72, active compounds read low
# [55] = locus YNL307C, strain MCK1 (second series), active compounds read low
# [56] = locus YOL078W, strain AVO1, active compounds read low
# [57] = locus YOL136C, strain PFK27, active compounds read low
# [58] = locus YOR061W, strain CKA2, active compounds read low
# [59] = locus YOR119C, strain RIO1, active compounds read low
# [60] = locus YOR231W, strain MKK1, active compounds read low
# [61] = locus YOR329C, strain SCD5, active compounds read low
# [62] = locus YPL031C, strain PHO85, active compounds read low
# [63] = locus YPL153C, strain RAD53, active compounds read low
# [64] = locus YPL204W, strain HRR25, active compounds read low
# [65] = locus YPL209C, strain IPL1, active compounds read low
# [66] = locus YPL256C, strain CLN2, active compounds read low
# [67] = locus YPR025C, strain CCL1, active compounds read low
# [68] = locus YPR106W, strain ISR1, active compounds read low
# [69] = locus YPR111W, strain DBF20, active compounds read low
# [70] = strain NNK1, active compounds read low
# [71] = strain TSCII, active compounds read low
structure (smiles),measurement,setting,value
COC(=O)C1=C(C)NC(C)=C(C(=O)OC)C1c1ccc(Cl)cc1Cl,normalized growth,[1],0.973
same,normalized growth,[2],0.976
same,normalized growth,[3],0.971
same,normalized growth,[4],0.976
same,normalized growth,[5],0.981
same,normalized growth,[6],0.979
same,normalized growth,[7],0.977
same,normalized growth,[8],0.973
same,normalized growth,[9],0.967
same,normalized growth,[10],0.967
same,normalized growth,[11],0.917
same,normalized growth,[12],0.986
same,normalized growth,[13],0.967
same,normalized growth,[14],0.972
same,normalized growth,[15],0.909
same,normalized growth,[16],0.887
same,normalized growth,[17],0.889
same,normalized growth,[18],0.968
same,normalized growth,[19],0.969
same,normalized growth,[20],0.98
same,normalized growth,[21],0.949
same,normalized growth,[22],0.974
same,normalized growth,[23],0.914
same,normalized growth,[24],0.989
same,normalized growth,[25],0.88
same,normalized growth,[26],0.99
same,normalized growth,[27],0.963
same,normalized growth,[28],0.97
same,normalized growth,[29],0.943
same,normalized growth,[30],0.961
same,normalized growth,[31],0.961
same,normalized growth,[32],0.98
same,normalized growth,[33],0.928
same,normalized growth,[34],0.972
same,normalized growth,[35],0.908
same,normalized growth,[36],0.999
same,normalized growth,[37],0.949
same,normalized growth,[38],0.947
same,normalized growth,[39],0.936
same,normalized growth,[40],0.978
same,normalized growth,[41],0.975
same,normalized growth,[42],0.912
same,normalized growth,[43],0.956
same,normalized growth,[44],0.88
same,normalized growth,[45],0.911
same,normalized growth,[46],0.972
same,normalized growth,[47],0.956
same,normalized growth,[48],0.978
same,normalized growth,[49],0.973
same,normalized growth,[50],0.94
same,normalized growth,[51],0.987
same,normalized growth,[52],0.985
same,normalized growth,[53],0.973
same,normalized growth,[54],0.973
same,normalized growth,[55],0.947
same,normalized growth,[56],0.991
same,normalized growth,[57],0.918
same,normalized growth,[58],0.93
same,normalized growth,[59],0.945
same,normalized growth,[60],0.933
same,normalized growth,[61],0.984
same,normalized growth,[62],0.884
same,normalized growth,[63],0.866
same,normalized growth,[64],0.898
same,normalized growth,[65],0.985
same,normalized growth,[66],0.971
same,normalized growth,[67],0.979
same,normalized growth,[68],0.975
same,normalized growth,[69],0.975
same,normalized growth,[70],0.977
same,normalized growth,[71],0.968
CCOC(=O)C1=C(N)OC2=C(C(=O)CC(C)(C)C2)C1c1ccc(Cl)cc1Cl (configuration not stated),normalized growth,[1],0.984
same,normalized growth,[2],0.982
same,normalized growth,[3],0.978
same,normalized growth,[4],0.981
same,normalized growth,[5],0.964
same,normalized growth,[6],0.978
same,normalized growth,[7],0.98
same,normalized growth,[8],0.966
same,normalized growth,[9],0.978
same,normalized growth,[10],0.975
same,normalized growth,[11],0.968
same,normalized growth,[12],0.979
same,normalized growth,[13],0.965
same,normalized growth,[14],0.978
same,normalized growth,[15],0.95
same,normalized growth,[16],0.927
same,normalized growth,[17],0.959
same,normalized growth,[18],0.974
same,normalized growth,[19],0.981
same,normalized growth,[20],0.982
same,normalized growth,[21],0.956
same,normalized growth,[22],0.976
same,normalized growth,[23],0.954
same,normalized growth,[24],1.08
same,normalized growth,[25],0.973
same,normalized growth,[26],0.804 (active)
same,normalized growth,[27],0.943
same,normalized growth,[28],1.01
same,normalized growth,[29],0.953
same,normalized growth,[30],0.984
same,normalized growth,[31],0.904
same,normalized growth,[32],0.975
same,normalized growth,[33],0.976
same,normalized growth,[34],0.99
same,normalized growth,[35],0.95
same,normalized growth,[36],0.947
same,normalized growth,[37],0.948
same,normalized growth,[38],0.959
same,normalized growth,[39],0.963
same,normalized growth,[40],0.973
same,normalized growth,[41],1
same,normalized growth,[42],0.934
same,normalized growth,[43],0.961
same,normalized growth,[44],0.964
same,normalized growth,[45],0.944
same,normalized growth,[46],0.984
same,normalized growth,[47],0.976
same,normalized growth,[48],0.98
same,normalized growth,[49],0.987
same,normalized growth,[50],0.95
same,normalized growth,[51],0.983
same,normalized growth,[52],0.934
same,normalized growth,[53],0.989
same,normalized growth,[54],0.977
same,normalized growth,[55],0.947
same,normalized growth,[56],0.979
same,normalized growth,[57],0.952
same,normalized growth,[58],0.958
same,normalized growth,[59],1.06
same,normalized growth,[60],0.953
same,normalized growth,[61],0.976
same,normalized growth,[62],0.948
same,normalized growth,[63],0.952
same,normalized growth,[64],0.933
same,normalized growth,[65],0.966
same,normalized growth,[66],0.876
same,normalized growth,[67],0.979
same,normalized growth,[68],0.979
same,normalized growth,[69],0.964
same,normalized growth,[70],0.973
same,normalized growth,[71],0.982
